Experimental data as given in PubChem BioAssay (NCATS).
Inconclusive results are not listed. Entries that show only a call come without a potency. Active and inactive are the calls of the source. Calls come from the whole dose curve; as a rule, active = well fitted curve in the direction sought with a large enough effect; inconclusive = small, poorly fitted or top-dose-only effect, or another doubt; inactive = no such curve, though single readings can be large; an effect the other way counts as inactive or inconclusive.

Legend:
[1] = biological target: Glutathione peroxidase 1 (Homo sapiens) (UniProt P07203); assay: Primary qHTS Assay for Inhibitors of Recombinant Selenoprotein Glutathione Peroxidase 1 (GPX1) (AID 1845191); note: nearly all actives have a fitted effect of over 65% in size
In short: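 NADPH consumption tracked by fluorescence at 340/450 nm between t=0 and t=15 min, room temperature. Final mix: 10 nM GPX1, 100 nM glutathione reductase, 1 mM GSH, 0.5 mM NADPH, 0.5 mM cumene hydroperoxide, 0.01% BSA; 30 min compound–enzyme preincubation.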

[2] = biological target: Phospholipid hydroperoxide glutathione peroxidase GPX4 (Homo sapiens) (UniProt P36969); assay: Primary qHTS Assay for Inhibitors of Recombinant Selenoprotein Glutathione Peroxidase 4 (GPX4) (AID 1845192); note: nearly all actives have a fitted effect of over 65% in size; note: potency is the fitted concentration of half-maximal effect
In short: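 NADPH consumption followed by fluorescence at 340/450 nm, t=0 and after 15 min at room temperature. Reaction started with cumene hydroperoxide (0.5 mM final) after 30 min compound–GPX4 preincubation; final 200 nM GPX4, 100 nM GR, 1 mM GSH, 0.5 mM NADPH.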

[3] = biological target: Luciferin 4-monooxygenase (Photinus pyralis) (UniProt P08659); assay: Primary firefly luciferase (FLuc) qHTS assay for identification of artifact compounds. (AID 1845220); note: nearly all actives have a fitted effect of over 60% in size; note: potency is the fitted concentration of half-maximal effect
In short: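 Cell-free, 1536-well qHTS. Buffer pH 7.6 with 0.01% Tween-20 and 0.05% BSA; 10 uM D-luciferin, 10 uM ATP; 10 nM P. pyralis luciferase; luminescence after 5 min.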

[4] = system: Nanoluciferase (engineered Oplophorus gracilirostris luciferase); assay: Primary Nanoluciferase (NLuc) qHTS assay for identification of artifact compounds. (AID 1845222); note: series mostly up to about 54 µM
In short: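 Compounds are pinned into diluted (1:55) conditioned medium of NLuc-expressing S16 cells and held 15 min at room temperature protected from light. Nano-Glo substrate follows, and luminescence is read 5 min later.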

[5] = Primary redox qHTS assay for identification of artifact compounds. (AID 1845223)
In short: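 Redox-cycling detection via DTT (250 uM final) oxidation coupled to Amplex Red (25 uM)/HRP (250 mU/mL) in HBSS. 15 min preincubation plus 30 min after DTT, room temperature. Ex/Em 525/598 nm; 4-parameter Hill fit against DMSO and 10 uM DA3003.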

Sequence of Glutathione peroxidase 1 (Homo sapiens) (P07203 whole entry, looked up): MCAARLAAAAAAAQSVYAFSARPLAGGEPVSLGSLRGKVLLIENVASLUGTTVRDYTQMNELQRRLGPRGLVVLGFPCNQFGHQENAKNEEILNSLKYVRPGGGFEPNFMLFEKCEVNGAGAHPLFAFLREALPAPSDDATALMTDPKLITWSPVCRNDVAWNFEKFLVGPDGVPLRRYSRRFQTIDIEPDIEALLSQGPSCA
Sequence of Phospholipid hydroperoxide glutathione peroxidase GPX4 (Homo sapiens) (P36969 whole entry, looked up): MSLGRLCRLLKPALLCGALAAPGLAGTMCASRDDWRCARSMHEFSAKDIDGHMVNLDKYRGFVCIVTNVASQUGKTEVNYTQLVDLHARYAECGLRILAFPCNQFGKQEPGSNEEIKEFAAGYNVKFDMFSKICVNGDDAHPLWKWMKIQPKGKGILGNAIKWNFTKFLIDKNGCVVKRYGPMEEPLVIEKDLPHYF

Structure (SMILES) | Potency [1] | Potency [2] | Potency [3] | Potency [4] | Potency [5]
N#Cc1cnc2c(Cl)cc(NCc3cn(CCN4CCCCCC4)nn3)cc2c1Nc1ccc(F)c(Cl)c1 | inactive | inactive | inactive | inactive | inactive
CCOc1cc(C(C)(C)C)ccc1C1=N[C@@](C)(c2ccc(Cl)cc2)[C@@](C)(c2ccc(Cl)cc2)N1C(=O)N1CCN(CC(=O)N2CCOCC2)CC1 | inactive | inactive | inactive | inactive | inactive
COc1ccc(C2Oc3c(OC)cc(CCCO)cc3C2COC2OC(CO)C(O)C(O)C2O)cc1OC (stereo not given) | inactive | inactive | inactive | inactive | inactive
COc1ccc(N2CCN(C(=O)c3cc4c(s3)-c3ccccc3S(=O)(=O)C4)CC2)cc1 | inactive | inactive | inactive | inactive | inactive
CC(O)C(C)n1ncn(-c2ccc(N3CCN(c4ccc(OCC5COC(Cn6cncn6)(c6ccc(Cl)cc6Cl)O5)cc4)CC3)cc2)c1=O (stereo not given) | inactive | inactive | inactive | inactive | inactive
CN1CCN(C2=Nc3ccccc3Nc3ccc(OS(=O)(=O)C(F)(F)F)cc32)CC1 | inactive | inactive | inactive | inactive | inactive
C=C1C(=O)OC2CC(C)=C(C(C)CCCOC(C)=O)C(OC(=O)CC(C)CC)C12 (stereo not given) | inactive | inactive | inactive | inactive | inactive
CCC(C)CNCC(=O)N1CCC2SC=CC2C1COc1cccc(C)c1 (stereo not given) | inactive | inactive | inactive | inactive | inactive
C[C@@H]1CC[C@@]23CC[C@]4(C)[C@@](C=CC5[C@@]6(C)CC[C@H](O)C(C)(C)C6CC[C@]54C)(OC2=O)C3[C@H]1C (stereo not given in full) | inactive | inactive | inactive | inactive | inactive
COC(=O)C[C@H]1[C@]2(C)C3=C(C)[C@H](c4ccoc4)C[C@H]3O[C@@H]2[C@H](O)C2[C@](C)(C(=O)OC)C=CC(=O)[C@@]21C (stereo not given in full) | inactive | inactive | inactive | inactive | inactive
C/C=C/C=C/C=C/C(=O)O[C@@H]1C=C2COC(=O)[C@]2(O)[C@@]2(C)CCCC(C)(C)[C@H]12 | inactive | inactive | inactive | inactive | inactive
Cn1cc(C2=C(c3coc4ccccc34)C(=O)NC2=O)c2cc(Br)ccc21 | inactive | inactive | inactive | inactive | inactive
Cc1cn2c(n1)Cc1ccc(Cl)cc1C(c1ccc(N)cc1)=N2 | inactive | inactive | inactive | inactive | inactive
COc1cc(OC)c(NC(=O)c2ccc(Cc3cc4c(cc3C)C(C)(C)CCC4(C)C)o2)c(OC)c1 | inactive | inactive | inactive | inactive | inactive
CCOC(=O)c1cnn(-c2ccccc2)c1NC(=O)c1cc2nc(-c3ccco3)cc(C(F)(F)Cl)n2n1 | inactive | inactive | inactive | inactive | inactive
CN(C)c1cccc(Oc2cnc(Nc3cccc(O)c3)nc2)c1 | inactive | inactive | inactive | inactive | inactive
COc1cc2nc(N3CCN(C(=O)c4ccco4)C4CCCCC43)nc(N)c2cc1OC (stereo not given) | inactive | 22.7 µM (active) | inactive | inactive | inactive
C=C1/C(=C/C=C2\CCC[C@]3(C)[C@@H]([C@H](C)/C=C/[C@@H](C)C(C)C)CC[C@@H]23)C[C@@H](O)C[C@@H]1O | inactive | inactive | inactive | inactive | inactive
CNCc1cc(-c2ccccc2F)n(S(=O)(=O)c2cccnc2)c1 | inactive | inactive | inactive | inactive | inactive
COCCNCc1ccc(-c2cc3nccc(Oc4ccc(NC(=O)C5(C(=O)Nc6ccc(F)cc6)CC5)cc4F)c3s2)nc1 | inactive | inactive | inactive | inactive | inactive
NC(=O)N1CCC(CC(=O)N2CCC(C3c4ncc(Br)cc4CCc4cc(Cl)cc(Br)c43)CC2)CC1 (stereo not given) | inactive | inactive | inactive | inactive | inactive
O=S(=O)(Nc1ccccc1N1CCCCC1)c1ccc(Cl)s1 | inactive | inactive | inactive | inactive | inactive
CC(C)(C)NC(=O)[C@H]1CC[C@H]2[C@@H]3CC[C@H]4NC(=O)CC[C@]4(C)[C@H]3CC[C@]12C | inactive | inactive | inactive | inactive | inactive
CC(C)(C)OC(=O)c1ncn2c1C(C)(C)Nc1ccccc1-2 | inactive | inactive | inactive | inactive | inactive
N#Cc1cc(-c2ccnc(Nc3ccc(N4CCOCC4)cc3)n2)ccc1OC1CCOCC1 | inactive | inactive | inactive | inactive | inactive
COc1ccc(N(C(=O)Nc2c(C)cccc2C)c2cc(Nc3ccc(N4CCN(C)CC4)cc3)ncn2)c(OC)c1 | inactive | inactive | inactive | inactive | inactive

Structure (SMILES) | Potency [1] | Potency [2] | Potency [3] | Potency [4] | Potency [5]
OC1CCC(Nc2nc(-c3ccccc3)nc3[nH]ccc23)CC1 (stereo not given) | inactive | inactive | inactive | inactive | inactive
O=C(Nc1cccc([N+](=O)[O-])c1)c1cccc(S(=O)(=O)N2CCCCCC2)c1 | inactive | inactive | inactive | inactive | inactive
CCn1c2ccccc2c2cc(Nc3ccnc(NCCCN4CCOCC4)n3)ccc21 | inactive | inactive | inactive | inactive | inactive
Cc1c(C(=O)NCc2cccnc2)nn(-c2ccc(Cl)cc2Cl)c1-c1ccc(Cl)cc1 | inactive | inactive | inactive | inactive | inactive
CC(C)=C[C@@H]1[C@H](CO[C@@H]2O[C@H](CO)[C@@H](O)[C@H](O)[C@H]2O)C1(C)C | inactive | inactive | inactive | inactive | inactive
COc1cc2c(cc1OC(C)C)[C@H](c1ccc(Cl)cc1)N(c1ccc(N(C)CC3CCC(N4CCN(C)C(=O)C4)CC3)cc1)C(=O)C2 (stereo not given in full) | inactive | inactive | inactive | inactive | inactive
CCOc1ccc(CCNC(=O)c2cc3sc(Cl)cc3n2C)cc1OCC | inactive | inactive | inactive | inactive | inactive
C=C1C(=O)O[C@@H]2C3=C(C)CCC[C@]3(C)CC[C@@]12O | inactive | inactive | inactive | inactive | inactive
C=C1C(=O)OC2C=C(C)CC/C=C(\CO)CC(O)C12 (stereo not given) | inactive | inactive | inactive | inactive | inactive
CC(=O)O[C@H]1CC[C@]2(C)[C@H]3CC[C@]4(C)Oc5oc(C)cc(=O)c5C[C@H]4[C@]3(C)CC[C@H]2C1(C)C | inactive | inactive | inactive | inactive | inactive
Cc1c(NC(=O)c2cc3c(s2)CCCC3)cccc1-c1cn(C)c(=O)c(Nc2ccc(C3C(=O)N(C)CCN3C)cc2)n1 (stereo not given) | inactive | inactive | 4.78 µM (active) | inactive | inactive
COC(=O)c1ccc2c(c1)nc(NC(=O)c1ccccc1)n2CCCc1ccccc1 | inactive | inactive | inactive | inactive | inactive
CC1CCCC[C@H]2C(=O)C=C[C@H](O)[C@@H]2CC(=O)O1 (stereo not given in full) | inactive | inactive | inactive | inactive | inactive
COc1cc2ncnc(Oc3ccc(CC(=O)Nc4cnn(C(C)C)c4)cc3)c2cc1OC | inactive | inactive | inactive | inactive | inactive
COc1cc2ncnc(Nc3ccc(O)c(Br)c3)c2cc1OC | inactive | inactive | inactive | inactive | inactive
C=C1C(=O)O[C@@H]2C[C@H](C)[C@@H]3CC(=O)[C@H](O)[C@@]3(C)C[C@H]12 | inactive | inactive | inactive | inactive | inactive
O=C(NNc1nc2cc(F)ccc2n2cccc12)c1cnccn1 | inactive | inactive | inactive | inactive | inactive
O=c1nc(-c2ccccn2)sc2ccccc12 | inactive | inactive | inactive | inactive | inactive
COc1ccc([C@H](Cc2ccncc2)c2ccccc2)cc1OC1CCCC1 | inactive | inactive | inactive | inactive | inactive
CC(C)C[C@@H](C(=O)N[C@@H](Cc1ccc(OCc2ccccc2)cc1)C(=O)NC(C)(C)C)N(C)Cc1ccc(C(C)(C)C)cc1 | inactive | inactive | inactive | inactive | inactive
C[C@@H](NC(=O)C(=O)c1c[nH]c2ccc([N+](=O)[O-])cc12)c1ccccc1 | inactive | inactive | inactive | inactive | inactive
CC1(CO)CC(O)[C@]2(C(=O)O)CCC34CC3(C=CC3[C@]5(C)C(CC[C@]34C)C(C)(CO)[C@@H](O)[C@H](O)[C@@H]5O)C2C1 (stereo not given in full) | inactive | inactive | inactive | inactive | inactive
CC(C)/C=C1\NC(=O)C(C(C)C)n2c1nc1ccccc1c2=O (stereo not given) | inactive | inactive | inactive | inactive | inactive
C=C(C(=O)O)[C@@H]1CC=C(CCC(C)=O)[C@@H](C)CC1 | inactive | inactive | inactive | inactive | inactive
CC[C@H](C(=O)Nc1ccccc1N1CCCC1)c1ccccc1 | inactive | inactive | inactive | inactive | inactive
